Measurements: PubChem BioAssay AID463212 (Sanford-Burnham Center for Chemical Genomics, 2010)
About 4,400 (1.3%) of roughly 330,000 compounds were called active.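 How the source made its calls: active means growth inhibition of the mutant yeast at or above 50%; inactive means the rest.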 What follows is part of a selection rich in actives, with near analogues and random picks from the rest.

test: growth inhibition of tim23-1 ts yeast – luminescence, uHTS, primary screen (AID 463212);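 further: temperature-sensitive mutant grown at 25 °C; plate controls were DMSO-treated mutant yeast for no effect and medium wells lacking yeast for full effect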; conditions: S. cerevisiae tim23-1 growth, BacTiter-Glo luminescence, 24 h; at 20 µM; stronger effect = higher value

SMILES | inhibition
CNS(=O)(=O)c1cnccc1N1CCN(c2cccc(C)c2)CC1 | 0.287% (inactive)
CC[C@]12c3[nH]c4ccc(OC)cc4c3CCN1C(=O)C(CC(=O)NCCN1CCOCC1)C[C@@H]2C(=O)N1CCN(C(=O)C2CC2)CC1 (stereo not given in full) | 26.2% (inactive)
CCOC(=O)C1CCCN(S(=O)(=O)c2ccc(-n3cnnn3)c(C)c2)C1 (stereo not given) | 2.62% (inactive)
O=C(CSc1ncn[nH]1)Nc1ccc(Br)cc1Br | -3% (inactive)
O=C(Nc1ccc(N2CCOCC2)nc1)c1c(F)cccc1F | -3.3% (inactive)
CCc1nc2sc(C(=O)O)c(N)c2c2c1CCCC2 | -17.3% (inactive)
CCc1ccc(S(=O)(=O)NCC(O)COc2ccc(OC)cc2)cc1 (stereo not given) | 13.2% (inactive)
CC[C@]12c3[nH]c4ccc(Cl)cc4c3CCN1C(=O)[C@@H](CC(=O)NCCN1CCOCC1)C[C@@H]2C(=O)N1CCN(C(=O)C2CC2)CC1 | 24.7% (inactive)
S=C(NNC(=S)NC1CC2C=CC1C2)NC1CC2C=CC1C2 (stereo not given) | 6.32% (inactive)
COc1cccc(C(=O)Nc2nc3ccc(S(C)(=O)=O)cc3s2)c1 | 23.6% (inactive)
O=C(N/N=C/c1ccco1)c1csc2c1CCCC2 | 22.8% (inactive)
O=C1CSC(=S)N1c1ccc(Cl)c(Cl)c1 | 53.7% (active)
C(=N/N1CCN(c2ccccc2)CC1)/c1cccs1 | 15.3% (inactive)
COc1ccc(-c2n[nH]c(C)c2-c2ccccc2OC)c(O)c1 | 38.9% (inactive)
CC1CCC2CCCCC2N1C(=O)c1cc([N+](=O)[O-])cc([N+](=O)[O-])c1 (stereo not given) | 51.9% (active)
COC(=O)c1ccc2c(C(C)(C)O)c(C(C)(C)O)[nH]c2c1 | 5.76% (inactive)
CCc1ccc(OCC(=O)N(Cc2ccccc2)C2CCS(=O)(=O)C2)cc1 (stereo not given) | 9.11% (inactive)
CN(c1ccccc1)S(=O)(=O)c1cccc(NC(=O)Cc2c(F)cccc2Cl)c1 | 23.3% (inactive)
CC(C(=O)NC1CCCC1)N(c1ccc(Oc2ccccc2)cc1)S(C)(=O)=O (stereo not given) | 29.3% (inactive)
Fc1ccc(-c2ccc(NCCN3CCOCC3)nn2)cc1 | -3.29% (inactive)
C=CCNC(=O)c1ccc2c3n(nc2c1)-c1ccc(C)cc1CO3 | 57.6% (active)
O=C(O)c1ccc(/C=N/NC(=S)NCc2ccccc2)cc1 | -1.86% (inactive)
Cc1cccc(NC(=O)c2ccc3ccccc3n2)n1 | 26.7% (inactive)
O=C1C=C(c2cccc(Cl)c2O)C[C@@H](c2ccc(F)cc2)C1 | 63.4% (active)

SMILES | inhibition
C/C(=N/NC(=O)c1cc(Cl)ccc1O)C12CC3CC(CC(C3)C1)C2 | 54.5% (active)
Cc1nc2sc(C(=O)c3ccccc3)c(N)c2c2c1CCCC2 | 51.8% (active)
CC(C)Cc1ccc(C(C)C(=N)N)cc1 (stereo not given) | 3.35% (inactive)
COc1ccc(NC(=O)/C(Cl)=C(/Cl)S(=O)Cc2ccc(C)cc2)cn1 (stereo not given) | 67% (active)
CCc1nnc(NS(=O)(=O)c2ccc(NC(=O)c3cccc(OC(F)(F)C(F)F)c3)cc2)s1 | -1.08% (inactive)
Cn1c2ccccc2c2c(C(=O)N3CCN(c4ccc(F)cc4)CC3)cn(C3CCCC3)c(=O)c21 | 31.3% (inactive)
O=C1c2cccc3c([N+](=O)[O-])ccc(c23)C(=O)N1CC1CCCO1 (stereo not given) | 87% (active)
COc1ccc(-c2sc3ccccc3c2-c2ccc(OCCN3CCOCC3)cc2)cc1 | 28% (inactive)
CC(CC(=O)N1CCN(c2ccccc2)CC1)S(=O)(=O)c1ccc2c(c1)NC(=O)CS2 (stereo not given) | -6.88% (inactive)
CC[C@]1(C(=O)OC)[C@H]2C(=O)N(Cc3ccccc3)C(=O)[C@H]2[C@H]2CN=C(SCc3ccc(C#N)cc3)N21 | 46.4% (inactive)
Cc1nn(CC(=O)Nc2nc3ccccc3s2)c(C)c1[N+](=O)[O-] | 69.8% (active)
Cc1cc(C)nc(SCc2ccccc2C#N)n1 | 8% (inactive)
CN1CCN(c2nc(Nc3ccc(O)cc3)nc3ccccc23)CC1 | -37.1% (inactive)
COc1ccc(C(=O)Nc2ccccc2C(=O)N/N=C/c2ccc(O)c(OC)c2)cc1 | 96% (active)
COc1ccc(C(=O)COC(=O)CN2C(=O)C3CC=CCC3C2=O)c(OC)c1 (stereo not given) | 12.1% (inactive)
Cc1nnc(SCC(=O)N(C(C)C)C(C)C)nc1C | 8.73% (inactive)
CCn1c(CSc2nncn2-c2ccc(OC)cc2)nc2cc(S(=O)(=O)N(C)C)ccc21 | 8.84% (inactive)
O=[N+]([O-])c1ccc(N=Cc2c(O)ccc3ccccc23)cc1 | 55.5% (active)
CCOc1cc(/C=N/Nc2cc(C)nc3ccc(C)cc23)ccc1O | 37.3% (inactive)
COC(=O)c1cc(OCC(=O)NC2CCCc3ccccc32)cc(C(=O)OC)c1 (stereo not given) | 16.8% (inactive)
Cc1ccsc1C1C(C#N)=C(N)OC2=C1C(=O)CC(C)(C)C2 (stereo not given) | 15.8% (inactive)
O=C(Oc1c(-c2ccco2)oc2ccccc2c1=O)c1cccnc1 | 51.2% (active)
O=S(=O)(Nc1ccc(O)c2ccccc12)c1ccc(OC(F)(F)F)cc1 | 28.5% (inactive)
CCOc1ccc(CN2CCC(n3nccc3NC(=O)C3CC3)CC2)cc1CO | -0.767% (inactive)

SMILES | inhibition
CCc1cc(=O)oc2c(C)c(OCC(=O)N3CC[C@@]4(O)CCCC[C@H]4C3)ccc12 | 2.55% (inactive)
CC(=C/c1ccccc1)/C=N/NC(=O)c1cc(C)oc1C | -0.867% (inactive)
CC(Sc1nc2cc(Cl)ccc2s1)C(=O)Nc1ccc2c(c1)OCO2 (stereo not given) | 32% (inactive)
COc1ccc(NC(=O)/C(C#N)=C\c2cc(OC)c(OCc3ccc(C(=O)O)cc3)cc2Br)cc1 | 20.5% (inactive)
CCN(CC)C(=O)c1nc[nH]c1C(=O)N(C)Cc1ccccc1 | 8.93% (inactive)
CCOC(=O)CSc1nnc(CNC(=O)Cc2ccccc2)n1-c1ccccc1OC | 7.97% (inactive)
COc1cc(OC)c2c(-c3cccc(-c4cccc(N)c4)c3)cc(=O)oc2c1 | 35.7% (inactive)
COc1ccc(C2NC(=O)c3ccccc3N2)cc1 (stereo not given) | 16.7% (inactive)
O=C(CCc1ccccc1)NNC(=O)COc1ccc(Cl)cc1 | 7.58% (inactive)
O=C(COC(=O)c1ccc(O)cc1O)c1ccc2c(c1)OCCO2 | 59% (active)
CN(C(=O)COC(=O)CNC(=O)C12CC3CC(CC(C3)C1)C2)c1ccccc1 | 3.66% (inactive)
CCOC(=O)N/N=C/c1cccnc1 | 4.17% (inactive)
CC1=C(C(N)=O)C(c2ccc3c(c2)OCO3)n2nc(-c3cccc(C)c3)nc2N1 (stereo not given) | 18.1% (inactive)
CCC(=O)Nc1sc(C(=O)Nc2ccccc2)c(C)c1C(=O)OC | 32% (inactive)
CN(CC(=O)Nc1ccccc1[N+](=O)[O-])Cc1ccc(Br)cc1 | 1.11% (inactive)
CCCCn1c(=S)[nH]c2ccccc2c1=O | 43.6% (inactive)
CCC[C@H]1CCCC/C=C\CCCC(=O)OCCN1C(=O)OC(C)(C)C | 9.84% (inactive)
Fc1ccccc1/C=C1\CCCC2=C1Nc1ncnn1C2c1ccccc1F (stereo not given) | 34% (inactive)
Cc1cc(Cl)ccc1C(=O)C1CCCN(C(=O)c2nonc2C)C1 (stereo not given) | 41.7% (inactive)
CCCn1c(N)c(C(=O)CSc2nnc3n2CCCCC3)c(=O)[nH]c1=O | 7.27% (inactive)
Cc1cccc(NC(=O)Nc2cccc(Oc3c(F)c(F)c(F)c(F)c3F)c2)c1 | 17% (inactive)
Cc1cc(C)nc(S/C=C/C(=O)c2ccccc2)n1 | 83.3% (active)
CCOC(=O)/C=C/C(=O)OCC(=O)NC(c1ccccc1)c1ccccc1 | 40.9% (inactive)
O=C(O)c1ccc(S(=O)(=O)N2CCC(Cc3ccccc3)CC2)cc1 | -3.54% (inactive)

SMILES | inhibition
CN(C)c1ccc(N/C=C/C(=O)C(F)(F)F)cc1 | 6.08% (inactive)
CC(=NCc1ccco1)C1=C(O)c2ccccc2C1=O | 50.3% (active)
O=C(Nc1ccccc1)c1cc2ccccc2[nH]1 | -6.12% (inactive)
Oc1cccc(/C=N/Nc2ccc(Cl)nn2)c1O | 24.4% (inactive)
O=C(NCC(=O)N(CC1CCCO1)C(C(=O)NC1CCCCC1)c1ccccc1)c1ccco1 (stereo not given) | 14.7% (inactive)
Cc1ccc(OC(=O)c2cncc(Br)c2)c(C)c1 | 14.1% (inactive)
CCOc1ccc(S(=O)(=O)NCCCn2ccnc2)cc1NC(C)=O | -2.51% (inactive)
Cc1cccc(N2C(=O)SC(SC(=Nc3ccccc3)Nc3ccccc3)C2=O)c1 (stereo not given) | 49.6% (inactive)
O=C(/C=C/c1ccc(Cl)c([N+](=O)[O-])c1)c1cccnc1 | 80.7% (active)
N#Cc1ccc(N2Cc3ccccc3/C2=N/C(=O)Nc2ccc(Cl)cc2)cc1 | 28.7% (inactive)
CCCCCCCN=C(C)c1ccccc1O | 5.76% (inactive)
CCCc1[nH]nc2c1C(c1ccc(Br)s1)C(C#N)=C(N)O2 (stereo not given) | 86.6% (active)
Cc1ccc(N=Cc2c(O)cc(C)oc2=O)c(C)c1 | 96.2% (active)
O=C1OCCN1C(=O)[C@H]1[C@H](c2ccccc2)C(c2ccc(F)cc2)=NN1c1ccccc1 | 49.4% (inactive)
O=C(/C=C/c1c(F)cccc1Cl)Nc1nn[nH]n1 | 9.19% (inactive)
COC(=O)c1c(NC(=O)CCN2CCOCC2)sc2c1CCCC2 | 26% (inactive)
Cc1cc(N2CCOCC2)nc2ccc(NC(=S)N3CCN(Cc4ccccc4)CC3)cc12 | 7.08% (inactive)
C=C(C)C(=O)O[C@H]1C/C(C)=C\C(=O)/C=C(\C)[C@H](O)[C@@H]2OC(=O)C(=C)[C@@H]21 | 4.97% (inactive)
Cc1cccc(N2CCN(C(=O)c3cc4c(=O)[nH]c5ccccc5c4n3C)CC2)c1C | 13% (inactive)
COc1ccc(/C=C(\C#N)C(=O)ONC2=NCCCCC2)cc1 | 68.2% (active)
Cc1cc(=O)oc(C)c1C(=O)NC1CC(C)(C)NC(C)(C)C1 | 13.7% (inactive)
Cc1cccc(C)c1NC(=O)C(c1ccccc1)N1CC(=O)Nc2ccccc21 (stereo not given) | 21.3% (inactive)
Fc1ccccc1COc1ccccc1CNCc1ccncc1 | 3.21% (inactive)
